According to PubChem BioAssay (NCATS):
Records with an inconclusive call do not appear. Entries that show only a call come without a potency. Calls of active or inactive are those of the source. The call rests on the fitted dose curve; in most records, active means well fitted cell-killing curve with a large enough effect; inconclusive means small, poorly fitted or top-dose-only effect; inactive means flat fitted curve, though single readings scatter.

Assay: Cellular viability qHTS for adrenocortical cancer (ACC) cell line NCI-H295R (AID 1963990); further: nearly all actives have a fitted effect of over 60% in size
Settings: CellTiter-Glo ATP luminescence, 48 h; series mostly up to 46.1 µM
In short: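 Compound titrations (up to 46 uM final) are applied to NCI-H295R cultures for 48 h at 37C. Viable cell number is estimated by CellTiter-Glo signal, normalised to DMSO and doxorubicin controls.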
Potency means the concentration at half of the fitted maximal effect.

| Compound | Potency |
| --- | --- |
| CN1CCN(Cc2ccc(Nc3ncc(Cl)c(Nc4ccccc4S(=O)(=O)N(C)C)n3)cc2)CC1 | 0.237 µM (active) |
| C[C@@H]1CC(=O)Nc2cccc(-c3cnn(C(C)(C)C)c3)c2N1 | inactive |
| C[C@@H]1CC(=O)Nc2cccc(-c3ccc4c(c3)c(-c3cnn(C)c3)nn4C)c2N1 | inactive |
| C[C@@H](O[C@H]1OCCN(Cc2n[nH]c(=O)[nH]2)[C@@H]1c1ccc(F)cc1)c1cc(C(F)(F)F)cc(C(F)(F)F)c1 | 25.1 µM (active) |
| CONC(=O)Nc1ccc(-c2sc3c(c2CN(C)Cc2ccccc2)c(=O)n(-c2ccccc2)c(=O)n3Cc2c(F)cccc2F)cc1 | inactive |
| CNCc1ccccc1 | inactive |
| COc1cccc2c1C(=O)c1c(O)c3c(c(O)c1C2=O)C[C@@](O)(C(=O)CO)C[C@@H]3O[C@H]1C[C@H](N)[C@H](O[C@@H]2CCCCO2)[C@H](C)O1 | 3.66 µM (active) |
| O=C(O)/C(S)=C/c1ccc(I)cc1 | inactive |
| Cc1ccc(S(=O)(=O)Nc2cc(-c3ccc(C#N)s3)ccc2C)cc1 | 0.0316 µM (active) |
| CNC(=O)[C@H]1O[C@@H](n2cnc3c(NCc4cccc(I)c4)nc(Cl)nc32)[C@H](O)[C@@H]1O | inactive |
| COc1cc(C)[nH]c(=O)c1CN1CCc2c(Cl)cc([C@H](OC)C3COC3)c(Cl)c2C1=O | inactive |
| COc1ccccc1C(=O)Nc1cc2c(cc1N1CCCCC1)n(C)c(=O)n2C | inactive |
| CCC[C@H](N[C@H]1CCc2cc(F)cc(F)c2C1)C(=O)Nc1cn(C(C)(C)CNCC(C)(C)C)cn1 | 25.1 µM (active) |
| Cc1ccc(S(=O)(=O)Nc2cc(C(F)(F)F)ccc2C(=O)Nc2nc(-c3ccccc3)cs2)cc1 | 2.51 µM (active) |
| CC(/C=C/C(=O)NO)=C\[C@@H](C)C(=O)c1ccc(N(C)C)cc1 | 3.98 µM (active) |
